The values that follow come from PubChem BioAssay.

Values without a mark were called inactive. For some of these results: Measured potencies and affinities stand elsewhere. The source made the active and inactive calls. Unless noted, the rule behind the calls is not given here.

The nature of assay [1]: antimalarial activity against Dd2 strain (AID 2302;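 active = growth inhibition above 50% at the single 2 µM test dose, taken to imply half-maximal potency below 2 µM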;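 note: 0% = DMSO untreated growth and 100% = chloroquine plus artemisinin killed control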). The note with it: P. falciparum Dd2 in RBCs, LDH growth readout, 72 h; at 2 µM; active compounds read high.
Assay [2] can be described thus: human hepatoma cell viability loss – ATP luminescence, cytotoxicity control for P. falciparum antimalarial project, primary screen (AID 2303;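 active = inhibition above 50%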;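 note: 0% = DMSO wells and 100% = digitonin-killed cells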). The note with it: HepG2 viability, 24-48 h, at 10 µM, active compounds read high.
Assay [3] deals with L-lactate dehydrogenase (Plasmodium falciparum (isolate CDC / Honduras)) (UniProt Q27743). Put plainly: PfLDH activity inhibition – cell lysate, 3D7 strain, counter-screen for P. falciparum growth inhibition project (AID 2304).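 Note: 0% = vehicle and 100% = reference inhibitor.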 The note with it: P. falciparum 3D7 crude extract, LDH APAD/NBT absorbance; at 2 µM; active compounds read high.
L-lactate dehydrogenase (Plasmodium falciparum (isolate CDC / Honduras)), sequence (Q27743 whole entry, looked up): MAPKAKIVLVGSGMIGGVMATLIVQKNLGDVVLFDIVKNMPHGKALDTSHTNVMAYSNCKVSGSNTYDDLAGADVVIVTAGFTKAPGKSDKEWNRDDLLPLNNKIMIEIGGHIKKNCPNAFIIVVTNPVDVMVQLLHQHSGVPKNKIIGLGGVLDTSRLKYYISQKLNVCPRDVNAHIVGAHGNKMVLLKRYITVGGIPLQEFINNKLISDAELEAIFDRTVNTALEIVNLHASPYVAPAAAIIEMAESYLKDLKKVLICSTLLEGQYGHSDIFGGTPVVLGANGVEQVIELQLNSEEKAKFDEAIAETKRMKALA
A short description of assay [4]: inhibition of 3D7 malaria parasite growth – strain 3D7 (AID 2306).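 Note: 0% = DMSO wells and 100% = chloroquine plus artemisinin control wells.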 The note with it: P. falciparum 3D7 erythrocytic growth, LDH absorbance, 72 h; at 2 µM; active compounds read high.
For assay [5], the target named is Calcium-dependent protein kinase 1 (Plasmodium falciparum (isolate 3D7)) (UniProt P62344). The assay can be described thus: PfCDPK1 kinase inhibitors, biochemical, TCAMS library (AID 1159585; cut-off not given, nearly all actives have IC50 up to about 0.98 µM;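 note: inhibitors leave more ATP so luminescence rises with inhibition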). The note with it: recombinant PfCDPK1, Kinase-Glo ATP depletion luminescence.
Calcium-dependent protein kinase 1 (Plasmodium falciparum (isolate 3D7)), sequence (P62344 whole entry, looked up): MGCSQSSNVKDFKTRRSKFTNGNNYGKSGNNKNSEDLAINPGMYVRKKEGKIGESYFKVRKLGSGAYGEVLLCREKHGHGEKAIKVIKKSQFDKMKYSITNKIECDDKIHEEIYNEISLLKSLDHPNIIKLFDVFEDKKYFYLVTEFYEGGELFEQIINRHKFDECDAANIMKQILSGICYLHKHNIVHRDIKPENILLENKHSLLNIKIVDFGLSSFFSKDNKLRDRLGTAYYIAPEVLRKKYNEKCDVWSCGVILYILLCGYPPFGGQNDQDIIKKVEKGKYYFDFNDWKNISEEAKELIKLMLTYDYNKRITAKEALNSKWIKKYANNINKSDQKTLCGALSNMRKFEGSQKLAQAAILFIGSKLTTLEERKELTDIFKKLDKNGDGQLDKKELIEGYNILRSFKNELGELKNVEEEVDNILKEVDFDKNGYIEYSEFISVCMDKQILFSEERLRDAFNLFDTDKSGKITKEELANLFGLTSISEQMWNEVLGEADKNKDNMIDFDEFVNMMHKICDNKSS
For assay [6], the target named is Plasmodium falciparum protein kinase 6 (PK6, PF3D7_1337100) (UniProt Q8IDW1). The assay can be described thus: PfPK6 kinase inhibitors, biochemical, TCAMS library (AID 1159586). The note with it: recombinant PfPK6, Kinase-Glo ATP depletion luminescence.
Plasmodium falciparum protein kinase 6 (PK6, PF3D7_1337100), sequence (Q8IDW1 1-305): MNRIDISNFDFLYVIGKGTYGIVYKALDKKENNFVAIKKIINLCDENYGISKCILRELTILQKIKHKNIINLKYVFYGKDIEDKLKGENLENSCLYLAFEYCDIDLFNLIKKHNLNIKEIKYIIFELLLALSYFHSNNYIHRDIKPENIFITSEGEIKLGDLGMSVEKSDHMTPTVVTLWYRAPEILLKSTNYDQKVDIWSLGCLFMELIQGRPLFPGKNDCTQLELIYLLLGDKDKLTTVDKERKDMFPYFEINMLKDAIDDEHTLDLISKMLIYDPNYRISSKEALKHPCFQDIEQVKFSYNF
Assay [7] deals with Protein kinase 7 (PK7), Plasmodium falciparum 3D7 (PF3D7_0213400) (UniProt Q7YTF7). Put plainly: inhibition of Plasmodium PK7 catalytic activity – biochemical, TCAMS antimalarial set, Kinase-Glo luminescence (AID 1159587). The note with it: recombinant PfPK7, Kinase-Glo ATP depletion luminescence.
Protein kinase 7 (PK7), Plasmodium falciparum 3D7 (PF3D7_0213400), sequence (Q7YTF7 1-343): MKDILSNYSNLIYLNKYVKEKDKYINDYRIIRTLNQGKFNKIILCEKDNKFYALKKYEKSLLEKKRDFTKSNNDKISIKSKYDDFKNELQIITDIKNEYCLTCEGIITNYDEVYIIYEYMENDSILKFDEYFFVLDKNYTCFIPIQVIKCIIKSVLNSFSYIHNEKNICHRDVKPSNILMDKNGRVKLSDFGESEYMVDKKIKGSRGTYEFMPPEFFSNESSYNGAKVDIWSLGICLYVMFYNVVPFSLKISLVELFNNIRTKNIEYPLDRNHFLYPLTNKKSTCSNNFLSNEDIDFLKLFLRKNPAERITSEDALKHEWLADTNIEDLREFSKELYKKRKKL
Assay [8] has as its target Calcium-dependent protein kinase 4 (Plasmodium falciparum (isolate 3D7)) (UniProt Q8IBS5). The assay can be described thus: PfCDPK4 kinase inhibitors, biochemical, TCAMS library (AID 1159588; cut-off not given, nearly all actives have IC50 up to about 0.91 µM). The note with it: recombinant PfCDPK4, Kinase-Glo ATP depletion luminescence.

Calcium-dependent protein kinase 4 (Plasmodium falciparum (isolate 3D7)), sequence (Q8IBS5 whole entry, looked up): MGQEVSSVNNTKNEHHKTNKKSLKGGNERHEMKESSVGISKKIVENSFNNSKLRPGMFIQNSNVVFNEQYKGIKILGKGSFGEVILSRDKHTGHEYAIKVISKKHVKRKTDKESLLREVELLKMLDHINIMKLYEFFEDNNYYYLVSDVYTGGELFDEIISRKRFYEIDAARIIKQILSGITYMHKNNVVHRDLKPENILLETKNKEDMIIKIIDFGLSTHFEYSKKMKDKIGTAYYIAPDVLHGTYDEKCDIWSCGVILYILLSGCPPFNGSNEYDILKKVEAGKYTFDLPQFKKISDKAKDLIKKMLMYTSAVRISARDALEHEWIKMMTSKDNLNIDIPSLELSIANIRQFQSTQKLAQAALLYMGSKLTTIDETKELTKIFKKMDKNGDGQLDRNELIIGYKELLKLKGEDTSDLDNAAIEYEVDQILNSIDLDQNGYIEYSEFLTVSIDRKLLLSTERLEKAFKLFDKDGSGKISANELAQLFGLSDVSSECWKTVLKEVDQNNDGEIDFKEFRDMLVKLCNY

Turning to `O=C(NC(CCCN1CCC2(CC1)OCc1ccccc12)c1ccc(Cl)c(Cl)c1)c1cc(C(F)(F)F)cc(C(F)(F)F)c1` (stereo not given), the growth inhibition is 99% (active) in assay [1] and 100% (active) in assay [4]. Further, the values for the inhibition in assay [2] and in assay [3] were 55% (active) and 5%, respectively. Also, the outcome in assay [5], in assay [6], in assay [7] and in assay [8] was inactive.

Consider `Cc1cccc2[nH]c(-c3ccc(-c4cccc(CNCCc5ccncc5)c4)s3)nc12`, for which the growth inhibition is 89% (active) in assay [1] and 100% (active) in assay [4]. The values for the inhibition in assay [2] and in assay [3] were 11% and 2%, respectively. Moreover, the result in assay [5], in assay [6], in assay [7] and in assay [8] was inactive.

As to `CCc1cccc2sc(N3CCN(C(=O)c4ccc([N+](=O)[O-])o4)CC3)nc12`, the growth inhibition in assay [1] was 94% (active); in assay [4], 97% (active). Moreover, the inhibition in assay [2] is 2%; in assay [3] it was 0%. The outcome in assay [5], in assay [6], in assay [7] and in assay [8] was inactive.

Take `Cc1ccc(C(=O)Nc2ccc(Nc3ccnc4cc(-c5ccncc5)ccc34)cc2O)cc1`: the growth inhibition is 100% (active) in assay [1] and 97% (active) in assay [4]. For the same compound, the results for the inhibition in assay [2] and in assay [3] were 14% and 1%, respectively. Further, the outcome in assay [5], in assay [6], in assay [7] and in assay [8] was inactive.

Regarding `COc1cccc(-c2ccc(NC(=O)C3CCCN(Cc4cccc(OC)c4O)C3)cc2)c1` (stereo not given), the growth inhibition in assay [1] is 78% (active); in assay [4], 98% (active). In addition, the inhibition was 13% in assay [2] and 1% in assay [3]. Also, the outcome in assay [5], in assay [6], in assay [7] and in assay [8] was inactive.

In the case of `Cc1cc(C=C2SC(=Nc3ccccc3)N(C3CCCC3)C2=O)c(C)n1-c1ccc(Cl)cc1`, the growth inhibition was 70% (active) in assay [1] and 100% (active) in assay [4]. The figures for the inhibition in assay [2] and in assay [3] were -8% and -1%, respectively. For the same compound, the result in assay [5], in assay [6], in assay [7] and in assay [8] was inactive.

On to `CC(=O)Nc1cccc(C(=O)Nc2cccc(-c3ccc(-c4nc5ccc(C(F)(F)F)cc5[nH]4)s3)c2)c1`, for which the growth inhibition was 46% in assay [1] and 98% (active) in assay [4]. Further, the values for the inhibition in assay [2] and in assay [3] were 80% (active) and -3%, respectively. Moreover, the outcome in assay [5], in assay [6], in assay [7] and in assay [8] was inactive.

On to `O=C(NCCCCCN1CCC(c2c[nH]c3ccccc23)CC1)Nc1ccc(Cl)c(Cl)c1`, for which the figures for the growth inhibition in assay [1] and in assay [4] were -4% and 92% (active), respectively. Also, the inhibition is 42% in assay [2] and 6% in assay [3]. For the same compound, the result in assay [5], in assay [6], in assay [7] and in assay [8] was inactive.

`O=C(Nc1ccc2c(c1)CCN(C1CCC1)CC2)c1cn(-c2ccccc2)nc1-c1ccccc1`: the growth inhibition in assay [1] was 10%; in assay [4], 103% (active). The inhibition was 38% in assay [2] and 3% in assay [3]. Moreover, the outcome in assay [5], in assay [6], in assay [7] and in assay [8] was inactive.

In the case of `Oc1ccc(CCNc2nc(N/N=C/C=C/c3ccc(Cl)cc3)nc(N3CCNCC3)n2)cc1`, the growth inhibition in assay [1] is 52% (active); in assay [4], 98% (active). The values for the inhibition in assay [2] and in assay [3] were 17% and 2%, respectively. Moreover, the outcome in assay [5], in assay [6], in assay [7] and in assay [8] was inactive.

Turning to `CC(C)CCNCc1ccc(OCc2ccccc2COc2ccc(CNCCC(C)C)cc2I)c(I)c1`, the growth inhibition was 78% (active) in assay [1] and 101% (active) in assay [4]. In addition, the figures for the inhibition in assay [2] and in assay [3] were 99% (active) and 0%, respectively. Also, the result in assay [5], in assay [6], in assay [7] and in assay [8] was inactive.

Consider `NC(N)=Nc1nc(-c2cccc(NC(=O)NCC(c3ccccc3)c3ccccc3)c2)cs1`, for which the growth inhibition in assay [1] is 87% (active); in assay [4], 100% (active). In addition, the inhibition in assay [2] is -3%; in assay [3], 1%. For the same compound, the result in assay [5], in assay [6], in assay [7] and in assay [8] was inactive.

For `CS(=O)(=O)c1ccc(-c2nc(NCC3CCCCC3)cc(C(F)(F)F)n2)cc1`, the growth inhibition in assay [1] is 76% (active); in assay [4], 83% (active). In addition, the values for the inhibition in assay [2] and in assay [3] were -9% and 2%, respectively. The outcome in assay [5], in assay [6], in assay [7] and in assay [8] was inactive.

As to `Oc1ccccc1CCNCC1CCc2ccccc2C1` (stereo not given), the growth inhibition in assay [1] and in assay [4] was 98% (active) throughout. Moreover, the inhibition in assay [2] is 37%; in assay [3] it was 0%. Also, the outcome in assay [5], in assay [6], in assay [7] and in assay [8] was inactive.

For the compound `COc1cc(C=CC(=O)N2CCC(CCN3CCC(c4c[nH]c5ccccc45)CC3)CC2)cc(OC)c1`, the growth inhibition in assay [1] was 23%; in assay [4], 92% (active). In addition, the inhibition in assay [2] was 39%; in assay [3] it was -5%. Further, the outcome in assay [5], in assay [6], in assay [7] and in assay [8] was inactive.

Consider `Cc1ccc2nc3sc(C(=O)NCCCN4CCC(N5CCCCC5)CC4)cc3cc2c1`, for which the growth inhibition is 71% (active) in assay [1] and 103% (active) in assay [4]. In addition, the inhibition in assay [2] is 11%; in assay [3], -5%. In addition, the result in assay [5], in assay [6], in assay [7] and in assay [8] was inactive.

`CCc1ccc(C2CCN(CCCCNC(=O)c3ccc(-c4ccc(Cl)cc4)cc3)CC2)c(O)c1`: the growth inhibition in assay [1] was 99% (active); in assay [4], 101% (active). Further, the inhibition in assay [2] is 48%; in assay [3], 2%. Further, the result in assay [5], in assay [6], in assay [7] and in assay [8] was inactive.

Turning to `Cc1cc2nc(-c3ccc(/C=C/C(=O)NCCCc4ccccc4)cc3)[nH]c2cc1C`, the figures for the growth inhibition in assay [1] and in assay [4] were 13% and 96% (active), respectively. Further, the inhibition in assay [2] is 15%; in assay [3] it was -4%. The result in assay [5], in assay [6], in assay [7] and in assay [8] was inactive.

`Cc1cccc2[nH]c(-c3ccc(-c4ccc(CN5CCN(C6CCN(C)CC6)CC5)cc4)s3)nc12`: the growth inhibition in assay [1] and in assay [4] was 101% (active) each time. Further, the inhibition in assay [2] is 97% (active); in assay [3], -4%. Moreover, the outcome in assay [5], in assay [6], in assay [7] and in assay [8] was inactive.

For `CC(C)NCc1cccc(-c2ccc(NC(=O)c3ccc(C#N)cc3)cc2)c1`, the growth inhibition in assay [1] is 8%; in assay [4], 99% (active). The results for the inhibition in assay [2] and in assay [3] were 15% and 3%, respectively. In addition, the result in assay [5], in assay [6], in assay [7] and in assay [8] was inactive.
